Compounds with a hit are over-represented: about 28% of the library has one in this group of screens.
CYP2C19 inhib: human CYP2C19 inhibition. inhibition, % at 5 µM. P33261. 96,000 compounds, 21% hits. CYP2C19 Supersomes, luciferin-H EGE luminescence, 30 min;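 active = CYP2C19 inhibition above a set limit at 5 µM in the primary screen, cut at about 50% in these data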;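 note: plate controls were negative control wells for no effect and 2.5 mM tranylcypromine positive control for full effect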
CYP2C9 inh: human CYP2C9 inhibition; AID 777; CYP2C9 Supersomes, luciferin-H conversion, luminescence; P11712; 96,000 compounds, 20% hits; inhibition, % at 5 µM;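 active = blocking of liver enzyme CYP2C9 beyond about 50% at 5 µM, limit read from the data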
Mac1 fbg enh: increases human CD11b/CD18 adhesion to fibrinogen. 93,000 compounds, 0.07% hits. AID 1499. K562 CD11b/CD18 adhesion to fibrinogen, ATPlite luminescence. activation, % at 10 µM. P05107+P11215;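 active = 10 µM primary screen giving 50% or more activity, confirmed by 40% or more on retest at that dose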
Target sequence (P05107 whole entry, looked up, other chains not shown): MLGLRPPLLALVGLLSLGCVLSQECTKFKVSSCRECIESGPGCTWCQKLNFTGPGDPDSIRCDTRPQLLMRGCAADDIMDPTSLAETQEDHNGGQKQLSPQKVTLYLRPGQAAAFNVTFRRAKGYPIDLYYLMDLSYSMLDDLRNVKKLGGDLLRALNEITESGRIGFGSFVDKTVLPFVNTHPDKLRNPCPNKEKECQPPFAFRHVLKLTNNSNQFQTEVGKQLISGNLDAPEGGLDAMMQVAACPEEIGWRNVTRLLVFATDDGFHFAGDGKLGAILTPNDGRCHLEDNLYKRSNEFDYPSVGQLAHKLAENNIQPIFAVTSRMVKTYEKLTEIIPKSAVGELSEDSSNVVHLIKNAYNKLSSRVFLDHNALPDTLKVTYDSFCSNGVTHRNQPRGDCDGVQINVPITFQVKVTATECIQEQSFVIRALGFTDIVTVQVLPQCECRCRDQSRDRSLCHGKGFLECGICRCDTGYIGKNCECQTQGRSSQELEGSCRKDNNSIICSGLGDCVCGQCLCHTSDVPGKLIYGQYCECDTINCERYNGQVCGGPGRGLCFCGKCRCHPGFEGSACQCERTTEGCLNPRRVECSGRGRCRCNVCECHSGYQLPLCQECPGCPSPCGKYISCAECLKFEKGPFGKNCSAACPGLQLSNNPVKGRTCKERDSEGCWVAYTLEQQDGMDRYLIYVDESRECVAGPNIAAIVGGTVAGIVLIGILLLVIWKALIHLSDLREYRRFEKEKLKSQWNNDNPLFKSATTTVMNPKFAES
CD11b adhes inh: blocks human CD11b/CD18 adhesion to fibrinogen. P05107+P11215. K562 CD11b/CD18 adhesion to fibrinogen, ATPlite luminescence; Mn2+ added to activate the integrin. 93,000 compounds, 0.54% hits. inhibition, % at 10 µM;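 active = primary inhibition of 50% or more at 10 µM, then 40% or more on retest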
CYP2C19 activ: activators of human cytochrome P450 2C19. P33261. recombinant CYP2C19, luciferin-H EGE luminescence; hits give high values; 0 = fully inhibited enzyme, 1 = untreated enzyme. activation factor at 5 µM. 96,000 tested, under 10 active;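 active = activation factor of at least 2 at 5 µM in the primary screen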;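 note: 0 = wells with 2.5 mM tranylcypromine and 1 = vehicle-only wells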
CYP2C9 activ: activators of human CYP2C9; AID 1024; activation factor at 5 µM; 96,000 compounds, 1.4% hits; recombinant CYP2C9, luciferin-H conversion, luminescence; hits give high values; factor 1 = untreated enzyme, 0 = blocked; P11712;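 active = activation factor of 2 or more for CYP2C9 at a 5 µM dose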;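 note: 0 = sulfaphenazole-blocked wells and 1 = vehicle-only wells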
* marks the source's active call; other numbers are inactive results; . = no result given.

SMILES	CYP2C19 inhib	CYP2C9 inh	Mac1 fbg enh	CD11b adhes inh	CYP2C19 activ	CYP2C9 activ
O=C(CCN1C(=O)COc2ccccc21)NCCN1CCN(c2cccc(Cl)c2)CC1	14	2	8	-20	0.9	1
CC(=O)Nc1ccc(S(=O)(=O)N2CCN(c3ccc(C)c(Cl)c3)CC2)cc1	37	53*	5	-2	0.6	0.5
Cc1cc(C(=O)N(C)Cc2ccc(Br)cc2)no1	92*	31	4	-5	0.1	0.7
O=C(CN1CCN(S(=O)(=O)c2ccccc2)CC1)Nc1ccc2c(c1)OCO2	49	29	5	-2	0.5	0.7
CCCC(=O)Nc1sc(C)c(-c2ccc(OC)cc2)c1C#N	.	.	14	-7	.	.
O=C(NCc1ccco1)c1n[nH]c(=O)c2ccccc12	4	11	-1	-5	1	0.9
Cc1ccc(NC(=O)CSc2nnc(-c3cnccn3)n2Cc2ccco2)cc1	27	48	3	-7	0.7	0.5
CCn1c(SCC(=O)NC(=O)Nc2ccc3c(c2)OCCO3)nnc1-c1cccs1	48	56*	1	2	0.5	0.4
CC(C)(C)NC(=O)Cn1c(SCC(=O)NC2CCCCC2)nc2ccccc21	-3	-12	-1	0	1	1.1
CC(C)N1CCC2(CC1)C(C#N)=C(N)NC(S)=C2C#N	.	.	-2	-4	.	.
O=S(=O)(Nc1cccc(-c2cn3cccnc3n2)c1)c1ccc(-c2ccccc2)cc1	81*	100*	.	.	0.2	0
Cc1ccc(S(=O)(=O)N2c3ccccc3NC(=O)C2CC(=O)Nc2ccccc2)cc1 (stereo unspecified)	57*	89*	2	-1	0.4	0.1
O=C(COC(=O)c1ccc(Cl)cc1O)Nc1cccnc1Cl	.	.	1	-15	.	.
Cc1occc1-c1nnc(SCC(=O)Nc2ccc(F)cc2)n1Cc1ccccc1	26	72*	0	3	0.7	0.3
CC1(C)CC(=O)C2=C(C1)NC(SCC(=O)Nc1ccccc1)=C(C#N)C2c1ccco1 (stereo unspecified)	96*	95*	-5	-8	0	0
CCO/C(C)=C1\N=C(c2ccc(Cl)cc2)OC1=O	0	0	.	.	1	1
CCOC(=O)CC1ON(C)C(=O)N1c1ccc(Cl)cc1Cl (stereo unspecified)	99*	46	5	5	0	0.5
COc1ccc(CC(=O)NNc2ncnc3c2cnn3-c2ccc(C)cc2)cc1OC	.	.	3	-13	.	.
COCCn1c(SCC(=O)NCC2CCCO2)nc2c(c1=O)SC(C)C2 (stereo unspecified)	-4	-2	-5	-11	1	1
O=C(CCN1CCc2ccccc21)c1ccc2c(c1)OCCO2	84*	8	-6	3	0.2	0.9
COc1ccc(S(=O)(=O)N(CC(=O)Nc2cccnc2)c2ccccc2OC)cc1	54*	94*	-1	-5	0.5	0.1
COc1ccccc1Nc1nc(-c2sc(NC(=O)c3ccccc3)nc2C)cs1	1	32	-3	3	1	0.7
O=C(N/N=C\c1ccccc1)c1sccc1-n1cccc1	33	34	.	.	0.7	0.7
Cc1ccc(-n2c(N)c(C(=O)NCc3ccco3)sc2=S)cc1	11	45	.	.	0.9	0.5
COc1ccc(C2(C(=O)N3CCCC3)CCOCC2)cc1OC	2	6	0	3	1	0.9
SMILES	CYP2C19 inhib	CYP2C9 inh	Mac1 fbg enh	CD11b adhes inh	CYP2C19 activ	CYP2C9 activ
Cc1nn(Cc2ccc(C(=O)NC3CCCCC3)o2)c(C)c1Br	76*	50*	0	-4	0.2	0.5
O=C(NCc1ccccc1)C(c1ccccc1)N(Cc1cccs1)C(=O)c1cnccn1 (stereo unspecified)	62*	25	1	-4	0.4	0.7
COc1ccc2oc(C(=O)OCC(=O)NCCN3C(=O)CSC3=O)c(C)c2c1	.	.	-2	-9	.	.
Cc1ccccc1CSc1nc2c(c(=O)[nH]1)CCC2	17	63*	-6	-16	0.8	0.4
COc1ccc(OC)c(C(C)NC(=O)c2ccco2)c1 (stereo unspecified)	82*	66*	-2	9	0.2	0.3
CCOC(=O)C1CCN(Cc2ccc(O)c3ncccc23)CC1	5	6	3	-3	1	0.9
O=C(NCc1nnc(SCC(=O)N2CCCc3ccccc32)n1-c1ccccc1)c1cccc2ccccc12	.	.	-5	14	.	.
O=C(CS(=O)(=O)c1ccccc1)Nc1nc(-c2ccccc2)cs1	76*	98*	3	9	0.2	0
CC1Cc2ccccc2N1CC(=O)NC(c1ccccc1)c1ccccc1 (stereo unspecified)	.	.	5	-2	.	.
CCOC(=O)CC(=O)Nc1ccc(C)cc1	11	13	-2	-9	0.9	0.9
Cc1cc(-c2csc(NC(=O)c3ccccc3C(F)(F)F)n2)c(C)n1Cc1ccccc1	.	.	5	-11	.	.
O=C(COC(=O)c1cnccn1)c1ccccc1	8	82*	-4	5	0.9	0.2
CNC(=O)C(C)NS(=O)(=O)c1ccc(F)cc1 (stereo unspecified)	81*	-4	-4	-6	0.2	1
COCC(=O)NCc1nc2ccccc2[nH]1	-6	-12	3	-7	1.1	1.1
Cc1ccc(NC(=O)c2cc([N+](=O)[O-])ccc2NCc2cccnc2)cc1Cl	85*	92*	-2	3	0.2	0.1
COc1ccc(C(=O)NC(C)c2nnc(SCC(=O)Nc3nc4ccccc4s3)n2C)cc1 (stereo unspecified)	65*	72*	-2	-7	0.3	0.3
COc1ccc(CCNC(=O)C2CCN(S(=O)(=O)N3CCCCC3)CC2)cc1OC	1	13	0	-5	1	0.9
CC(=O)c1cccc(-n2nnnc2SCC(=O)N2CCCC2)c1	-11	-21	2	5	1.1	1.2
CCOc1ccc(-c2cn(CCC#N)cn2)cc1	65*	41	-1	-11	0.3	0.6
CCC(C)NC(=O)CSc1nc2c(sc3ccccc32)c(=O)n1CCCN1CCOCC1 (stereo unspecified)	13	16	-6	-25	0.9	0.8
Cc1ccsc1C(=O)OCC(=O)N1CC(=O)Nc2ccccc21	10	-32	-2	10	0.9	1.3
Cc1cccc(N2CCN(S(=O)(=O)c3c(C)[nH]c(=O)[nH]c3=O)CC2)c1C	50*	7	-3	-6	0.5	0.9
CCc1ccc(OCCNC(=O)c2ccc(S(=O)(=O)N(C)C)cc2)cc1	15	22	0	7	0.8	0.8
Cc1ccc(N=C(NO)c2nonc2N)cc1	42	9	-3	-2	0.6	0.9

Source: PubChem BioAssay
